Results reported in paper PMC10668032, “Altered binding affinity of SIX1-Q177R correlates with enhanced WNT5A and WNT pathway effector expression in Wilms tumor”.
In all, about 33,000 sequences were measured (“e-score”: median about -0.05, highest 2% from about 0.38 on). What follows is part of a selection rich in the highest values, with near analogues and random picks from the rest.

Molecular target: T1, SIX1-Q177R homeodomain (human, UniProt Q15475 108-198, Q177R)
T1 sequence: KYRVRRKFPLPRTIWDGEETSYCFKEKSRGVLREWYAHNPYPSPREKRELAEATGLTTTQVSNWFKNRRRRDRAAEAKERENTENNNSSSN
Assay: universal protein binding microarray; Universal all-10-mer PBM (8x60K, AMADID 030236), 300 nM GST-tagged protein, Alexa Fluor 488 anti-GST; buffer, salt, pH and temperature not stated (as in Berger); high values mean tight binding
Conditions: protein: ivt; tags: N-terminal GST; dsDNA, one strand shown
Outline: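 GST-tagged homeodomains were made by in vitro transcription/translation and quantified by anti-GST western blot against a recombinant GST standard curve. They were applied in duplicate at 300 nM final concentration to universal 'all 10-mer' protein binding microarrays (8×60K format). Binding was quantified as 8-mer E-scores with the Universal PBM Analysis Suite.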

Point of comparison: CACACTGA, binding signal 0.208 ± 0.0349 E-score. Against it:
- CAATACAC — higher, 0.371 ± 0.0193 E-score
- CAAAATAC — within error, 0.162 ± 0.0251 E-score
- CCCTTAGG — within error, 0.175 ± 0.00592 E-score
- CACCCGAG — higher, 0.297 ± 0.0235 E-score
- ACCAGTGG — within error, 0.189 ± 0.0039 E-score
- CCCCAAGG — within error, 0.218 ± 0.0124 E-score
- ACCTGGGG — within error, 0.21 ± 0.0103 E-score
- CACGCCGG — higher, 0.287 ± 0.0131 E-score
- GGTTAACA — within error, 0.224 ± 0.0235 E-score
- TCTTAACA — within error, 0.202 ± 0.0606 E-score
- TGTTAACA — higher, 0.389 ± 0.043 E-score
- CCCTAGTC — within error, 0.167 ± 0.0143 E-score
- ACACCTCC — higher, 0.4719 ± 0.000629 E-score
- CCACCTCC — lower, 0.159 ± 0.00267 E-score
- ACCCCTCG — higher, 0.3069 ± 0.00276 E-score
- ACTCCTCT — within error, 0.174 ± 0.0278 E-score
- ATACCTCC — within error, 0.231 ± 0.0309 E-score
- ACGCCTCA — within error, 0.165 ± 0.0291 E-score
- ACACCTCA — higher, 0.452 ± 0.0073 E-score
- GCACCTCA — within error, 0.162 ± 0.0144 E-score
- ACCCCTCT — higher, 0.304 ± 0.0038 E-score
- ACACCTCG — higher, 0.453 ± 0.00735 E-score
- ACACCTCT — higher, 0.467 ± 0.0079 E-score
- CACCCTCG — higher, 0.349 ± 0.0215 E-score
- ACCCGATA — within error, 0.237 ± 0.00872 E-score
- CACCGAGG — higher, 0.2466 ± 0.00166 E-score
- CACCAATC — higher, 0.287 ± 0.00449 E-score
- GAAGGACA — within error, 0.176 ± 0.0303 E-score
- AACGAGTG — within error, 0.189 ± 0.0329 E-score
- CCCCCTGA — higher, 0.277 ± 0.0278 E-score
- CCCCCAGG — within error, 0.213 ± 0.0301 E-score
- CACCTGCG — higher, 0.26 ± 0.0138 E-score
- ACTTCTAC — within error, 0.182 ± 0.0104 E-score
- CACGGGAC — within error, 0.163 ± 0.0415 E-score
- CCCCTCAA — within error, 0.161 ± 0.0276 E-score
- CACTCAAG — higher, 0.264 ± 0.00106 E-score
- CGACTCCA — higher, 0.275 ± 0.014 E-score
- CCCCTCCG — higher, 0.2736 ± 0.00272 E-score
- CACTAGGC — within error, 0.221 ± 0.00293 E-score
- CCCCTTAC — within error, 0.245 ± 0.00846 E-score
- CACACTGC — within error, 0.258 ± 0.0222 E-score
- GACACTAA — higher, 0.369 ± 0.00967 E-score
- GACACTGC — higher, 0.4326 ± 0.00138 E-score
- GACACTGA — higher, 0.403 ± 0.0214 E-score
- TACACTGA — higher, 0.394 ± 0.0104 E-score
- CACACTGG — within error, 0.264 ± 0.0213 E-score
- TACACTAA — higher, 0.381 ± 0.0182 E-score
- AACACTGC — higher, 0.375 ± 0.0233 E-score
- AACACTGA — higher, 0.35 ± 0.0172 E-score
- AACACTAA — higher, 0.336 ± 0.0111 E-score
- AATCGTGT — higher, 0.369 ± 0.0106 E-score
- AACTCCCG — within error, 0.181 ± 0.0506 E-score
- ACTGGTAC — within error, 0.192 ± 0.00471 E-score
- CCCCCCGA — higher, 0.314 ± 0.0156 E-score
- CACTACGG — within error, 0.188 ± 0.0252 E-score
- CGAGGAAC — within error, 0.197 ± 0.0457 E-score
- CCGATCCC — within error, 0.221 ± 0.00253 E-score
- TACTCCAA — within error, 0.198 ± 0.0212 E-score
- CACTGTGC — within error, 0.204 ± 0.00431 E-score
- CACAGGTG — higher, 0.307 ± 0.0159 E-score
- CACACTTA — within error, 0.204 ± 0.00443 E-score
- GACACTTA — higher, 0.383 ± 0.00709 E-score
- AACACTTA — higher, 0.328 ± 0.0332 E-score
- CAACGACA — within error, 0.197 ± 0.0113 E-score
- CGGATCCC — within error, 0.235 ± 0.023 E-score
- CAGGGGTA — within error, 0.234 ± 0.0165 E-score
- ACCCAGGG — within error, 0.201 ± 0.0184 E-score
- AACACTAT — higher, 0.295 ± 0.0435 E-score
- CACACTAG — higher, 0.25 ± 0.0068 E-score
- CACACTAC — higher, 0.2973 ± 0.00215 E-score
- AACACTAC — higher, 0.381 ± 0.0184 E-score
- AACACTAG — higher, 0.357 ± 0.0233 E-score
- GACACTAC — higher, 0.434 ± 0.00877 E-score
- CACCCAGG — higher, 0.284 ± 0.0239 E-score
- GGTGCTAC — within error, 0.183 ± 0.00715 E-score
- ACACTACA — higher, 0.41 ± 0.0193 E-score
- ACACTACT — higher, 0.393 ± 0.0188 E-score
- ACACTATC — higher, 0.342 ± 0.0149 E-score
- TCACTACA — within error, 0.225 ± 0.0148 E-score
- ACACTATA — higher, 0.322 ± 0.0287 E-score
- ACACTAAT — higher, 0.333 ± 0.0159 E-score
- ACTCTACC — within error, 0.151 ± 0.0299 E-score
- ACACTAAG — higher, 0.337 ± 0.0137 E-score
- CCACTACA — higher, 0.298 ± 0.0151 E-score
- ACACTACG — higher, 0.388 ± 0.00491 E-score
- ACACTATG — higher, 0.328 ± 0.0294 E-score
- ACACTACC — higher, 0.421 ± 0.00623 E-score
- CCAGAACA — higher, 0.261 ± 0.00433 E-score
- GGGGCGTA — lower, 0.159 ± 0.0113 E-score
- CCGCGTCA — within error, 0.156 ± 0.0229 E-score
- AGTAGGTG — higher, 0.279 ± 0.025 E-score
- CCTCTTTA — within error, 0.171 ± 0.0307 E-score
- AGGGTATG — within error, 0.226 ± 0.0255 E-score
- ACCGGACA — within error, 0.245 ± 0.00259 E-score
- CCCCGGCC — within error, 0.233 ± 0.0259 E-score
- GGGTACCC — within error, 0.234 ± 0.00584 E-score
- AGGTATCC — higher, 0.344 ± 0.00693 E-score
- GGGTACAC — higher, 0.443 ± 0.0111 E-score
- CGGTATCC — higher, 0.325 ± 0.00938 E-score
- AGGTACAC — higher, 0.452 ± 0.00159 E-score
- AGGTACTC — within error, 0.166 ± 0.0232 E-score
- CGGTACAC — higher, 0.4352 ± 0.00226 E-score
- GGGTACAA — within error, 0.17 ± 0.0208 E-score
- CGGTATAC — lower, 0.165 ± 0.00282 E-score
- CGCACTAC — within error, 0.152 ± 0.0379 E-score
- CACGCTCG — within error, 0.242 ± 0.0063 E-score
- ACTGCATA — within error, 0.2138 ± 0.00024 E-score
- ATTGGGTG — within error, 0.261 ± 0.0204 E-score
- CACTCATA — within error, 0.195 ± 0.0111 E-score
